Data reported in the supplement of paper PMC6897291.

Test system: RIVA
Test: growth inhibition by drug plus 177Lu-lilotomab satetraxetan (1 - RLU/untreated control) (fraction); higher = stronger inhibition
Conditions: 177Lu-lilotomab satetraxetan 0.5 ug/ml
Method: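 RIVA (RI-1) ABC-DLBCL cells were pretreated or not for 18 h with 0.5 ug/ml 177Lu-lilotomab satetraxetan (600 MBq/mg), washed and seeded (3000 cells/well) on 384-well plates pre-printed with the Selleck Cambridge Cancer Compound library. Viability was read by RealTime-Glo luminescence on days 3-6 after seeding. Effect = 1 - RLU/mean RLU of the 48 untreated no-drug control wells per plate; Bliss score = (M-E)/(1-Fa).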

| SMILES | growth inhibition by drug plus 177Lu-lilotomab satetraxetan (10 nM, time (day): 3) | growth inhibition by drug plus 177Lu-lilotomab satetraxetan (10 nM, time (day): 4) | growth inhibition by drug plus 177Lu-lilotomab satetraxetan (10 nM, time (day): 5) | growth inhibition by drug plus 177Lu-lilotomab satetraxetan (10 nM, time (day): 6) | growth inhibition by drug plus 177Lu-lilotomab satetraxetan (100 nM, time (day): 3) | growth inhibition by drug plus 177Lu-lilotomab satetraxetan (100 nM, time (day): 4) | growth inhibition by drug plus 177Lu-lilotomab satetraxetan (100 nM, time (day): 5) | growth inhibition by drug plus 177Lu-lilotomab satetraxetan (100 nM, time (day): 6) |
| --- | --- | --- | --- | --- | --- | --- | --- | --- |
| CN(C)c1nc(N(C)C)nc(N(C)C)n1 [Altretamine (Hexalen)] | 0.349 | 0.469 | 0.481 | 0.485 | 0.239 | 0.318 | 0.312 | 0.332 |
| O=C(O)C1(C(=O)O)CCC1.[NH2-].[NH2-].[Pt+2] [Carboplatin] | 0.458 | 0.519 | 0.538 | 0.54 | 0.528 | 0.554 | 0.565 | 0.569 |
| Cc1[nH]c(/C=C2\C(=O)Nc3ccc(S(=O)(=O)Cc4c(Cl)cccc4Cl)cc32)c(C)c1C(=O)N1CCC[C@@H]1CN1CCCC1 | 0.279 | 0.438 | 0.464 | 0.487 | 0.246 | 0.384 | 0.381 | 0.376 |
| COc1cc2c(N3CCN(C(=O)Nc4ccc(OC(C)C)cc4)CC3)ncnc2cc1OCCCN1CCCCC1 [Tandutinib (MLN518)] | 0.419 | 0.516 | 0.54 | 0.542 | 0.365 | 0.403 | 0.407 | 0.387 |
| CNC(=O)c1ccc(C)c(-n2c(C)cc(OCc3ccc(F)cc3F)c(Br)c2=O)c1 | 0.41 | 0.508 | 0.521 | 0.522 | 0.384 | 0.458 | 0.462 | 0.428 |
